# Records with an inconclusive call do not appear. Calls of active or inactive are those of the source.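 How the source made its calls, unless noted: active means normalized viability below 100% at a tested concentration; inactive means the rest.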
# Experiments:
# [1] = viability loss in pontine glioma line – cell-based, SU-DIPG-XVII, MIPE5.0, CellTiter-Glo, qHTS, dose response (AID 1347060; cut-off not given, nearly all actives have AC50 up to about 26 µM;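 further: cells exposed to compound for 48 hours before viability readout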); details: CellTiter-Glo ATP luminescence
# [2] = viability loss in pontine glioma line – cell-based, SU-DIPG-IV, MIPE4.0, CellTiter-Glo, qHTS, dose response (AID 1347063; cut-off not given, nearly all actives have AC50 up to about 30 µM;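 further: compound exposure lasted 48 hours before the viability readout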); details: CellTiter-Glo ATP luminescence
# [3] = viability loss in pontine glioma line – cell-based, SU-DIPG-XIII, MIPE5.0, CellTiter-Glo, qHTS, dose response (AID 1347064; cut-off not given, nearly all actives have AC50 up to about 23 µM;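 further: cells exposed to compound for 48 hours before the viability read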); details: CellTiter-Glo ATP luminescence
# [4] = viability loss in pontine glioma line – cell-based, SU-DIPG-XXV, MIPE5.0, CellTiter-Glo, qHTS, dose response (AID 1347065; cut-off not given, nearly all actives have AC50 up to about 26 µM;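 further: cells exposed to compound for 48 hours before ATP readout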); details: CellTiter-Glo ATP luminescence
# [5] = growth inhibition of DIPG cells – cell-based, MIPE4.0 library, CellTiter-Glo luminescence, qHTS (AID 1347066; cut-off not given, nearly all actives have AC50 up to about 30 µM;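 further: cells exposed to compound for 48 hours before readout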); details: SU-DIPG-VI viability, CellTiter-Glo ATP luminescence
# [6] = JHH-DIPG-1 glioma cell viability, MIPE5.0 library, CellTiter-Glo luminescence, qHTS (AID 1347067; cut-off not given, nearly all actives have AC50 up to about 26 µM;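 further: cells exposed to compound for 48 hours before readout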); details: JHH-DIPG-1 glioma viability, CellTiter-Glo ATP luminescence
# [7] = growth inhibition of DIPG cells – cell-based, MIPE5.0 library, qHTS (AID 1347068; cut-off not given, nearly all actives have IC50 up to about 30 µM;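 further: cells exposed to compound for 48 hours before viability readout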); details: SU-DIPG-XXV viability
# [8] = viability loss with induced miR-34 in A549 – imaging, A549 dox-inducible miR-34, nuclei and caspase counts, primary screen (AID 1347080;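 active means compounds whose cell count with miR-34 switched on is under 0.7 times the count with it off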); details: A549 miR-34 inducible, Hoechst nuclei count, 48 h
# [9] = compounds altering HSF1 focus formation in cells – imaging, Selleck Cancer Library (AID 1347162; in the data active means plate-normalised HSF1 focus index below about 0.46); details: human cells, HSF1 nuclear foci imaging, at 10 µM; SSMD: measured here: HSF1 foci SSMD mean; cell count: measured here: cell number; plate-normalised HSF1 focus index: stronger effect = lower value
# [10] = MELAS cybrid and Rieske KO viability enhancers – cell-based, MELAS cybrids, Rieske KO mouse fibroblasts, CellTiter-Glo, primary screen (AID 1508586;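 active means mean z-score across replicates of 1.96 or higher in either the MELAS or the Rieske mutant cell line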;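 further: z relative to plate mean and SD of compound and empty wells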); details: low glucose
# [11] = drug combination growth inhibition, ovarian cancer – cell-based, oncology-focused library, rucaparib conditional, profiling panel (AID 1508598); details: patient-derived ovarian cancer cells, CellTiter-Glo viability, 144 h, stronger effect = lower value
# [12] = stronger effect = lower value, cell number ratio, induced over uninduced
# [13] = measured here: relative caspase fold change +Dox/-Dox
# [14] = measured here: total cells with miR-34 induction, stronger effect = lower value
# [15] = measured here: total cells without miR-34 induction
# [16] = MELAS cybrid survival, CellTiter-Glo 48 h, stronger effect = higher value
# [17] = Rieske KO mouse fibroblast survival, CellTiter-Glo 72 h
# [18] = at 0.000305 µM, OCI-C5x cells, with rucaparib 10 µM, 100% = cells with rucaparib alone
# [19] = at 0.000305 µM, OCI-C5x cells, without rucaparib
# [20] = at 0.000305 µM, OCI-P5x cells, with rucaparib 20 µM, 100% = cells with rucaparib alone
# [21] = at 0.000305 µM, OCI-P5x cells, without rucaparib
# [22] = at 0.00122 µM, OCI-C5x cells, with rucaparib 10 µM, 100% = cells with rucaparib alone
# [23] = at 0.00122 µM, OCI-C5x cells, without rucaparib
# [24] = at 0.00122 µM, OCI-P5x cells, with rucaparib 20 µM, 100% = cells with rucaparib alone
# [25] = at 0.00122 µM, OCI-P5x cells, without rucaparib
# [26] = at 0.00488 µM, OCI-C5x cells, with rucaparib 10 µM, 100% = cells with rucaparib alone
# [27] = at 0.00488 µM, OCI-C5x cells, without rucaparib
# [28] = at 0.00488 µM, OCI-P5x cells, with rucaparib 20 µM, 100% = cells with rucaparib alone
# [29] = at 0.00488 µM, OCI-P5x cells, without rucaparib
# [30] = at 0.0195 µM, OCI-C5x cells, with rucaparib 10 µM, 100% = cells with rucaparib alone
# [31] = at 0.0195 µM, OCI-C5x cells, without rucaparib
# [32] = at 0.0195 µM, OCI-P5x cells, with rucaparib 20 µM, 100% = cells with rucaparib alone
# [33] = at 0.0195 µM, OCI-P5x cells, without rucaparib
# [34] = at 0.0781 µM, OCI-C5x cells, with rucaparib 10 µM, 100% = cells with rucaparib alone
# [35] = at 0.0781 µM, OCI-C5x cells, without rucaparib
# [36] = at 0.0781 µM, OCI-P5x cells, with rucaparib 20 µM, 100% = cells with rucaparib alone
# [37] = at 0.0781 µM, OCI-P5x cells, without rucaparib
# [38] = at 0.313 µM, OCI-C5x cells, with rucaparib 10 µM, 100% = cells with rucaparib alone
# [39] = at 0.313 µM, OCI-C5x cells, without rucaparib
# [40] = at 0.313 µM, OCI-P5x cells, with rucaparib 20 µM, 100% = cells with rucaparib alone
# [41] = at 0.313 µM, OCI-P5x cells, without rucaparib
# [42] = at 1.25 µM, OCI-C5x cells, with rucaparib 10 µM, 100% = cells with rucaparib alone
# [43] = at 1.25 µM, OCI-C5x cells, without rucaparib
# [44] = at 1.25 µM, OCI-P5x cells, with rucaparib 20 µM, 100% = cells with rucaparib alone
# [45] = at 1.25 µM, OCI-P5x cells, without rucaparib
# [46] = at 5 µM, OCI-C5x cells, with rucaparib 10 µM, 100% = cells with rucaparib alone
# [47] = at 5 µM, OCI-C5x cells, without rucaparib
# [48] = at 5 µM, OCI-P5x cells, with rucaparib 20 µM, 100% = cells with rucaparib alone
# [49] = at 5 µM, OCI-P5x cells, without rucaparib
compound,measurement,setting,value
COC(=O)c1ccc2c(C(=Nc3ccc(N(C)C(=O)CN4CCN(C)CC4)cc3)c3ccccc3)c(O)[nH]c2c1,AC50,[1],1.48 µM (active)
same,AC50,[2],9.35 µM (active)
same,AC50,[3],2.09 µM (active)
same,AC50,[4],1.66 µM (active)
same,outcome,[5],inactive
same,AC50,[6],5.9 µM (active)
same,IC50,[7],3.32 µM (active)
same,fold change,[8]; [12],0.909 (inactive)
same,fold change,[8]; [13],1.19
same,cell count,[8]; [14],5790
same,cell count,[8]; [15],6370
same,SSMD,[9],2.23
same,cell count,[9],7520
same,plate-normalised HSF1 focus index,[9],1.08 (inactive)
same,z-score,[10]; [16],-0.457 (inactive)
same,z-score,[10]; [17],-1.1
same,viability,[11]; [18],119% (inactive)
same,viability,[11]; [19],127% (inactive)
same,viability,[11]; [20],103% (inactive)
same,viability,[11]; [21],111% (inactive)
same,viability,[11]; [22],107% (inactive)
same,viability,[11]; [23],128% (inactive)
same,viability,[11]; [24],95.9% (active)
same,viability,[11]; [25],102% (inactive)
same,viability,[11]; [26],114% (inactive)
same,viability,[11]; [27],118% (inactive)
same,viability,[11]; [28],95.7% (active)
same,viability,[11]; [29],104% (inactive)
same,viability,[11]; [30],120% (inactive)
same,viability,[11]; [31],115% (inactive)
same,viability,[11]; [32],94.4% (active)
same,viability,[11]; [33],97.5% (active)
same,viability,[11]; [34],116% (inactive)
same,viability,[11]; [35],116% (inactive)
same,viability,[11]; [36],93% (active)
same,viability,[11]; [37],96.8% (active)
same,viability,[11]; [38],128% (inactive)
same,viability,[11]; [39],118% (inactive)
same,viability,[11]; [40],87% (active)
same,viability,[11]; [41],97.6% (active)
same,viability,[11]; [42],124% (inactive)
same,viability,[11]; [43],116% (inactive)
same,viability,[11]; [44],66.6% (active)
same,viability,[11]; [45],73.9% (active)
same,viability,[11]; [46],124% (inactive)
same,viability,[11]; [47],118% (inactive)
same,viability,[11]; [48],51.6% (active)
same,viability,[11]; [49],59.1% (active)
Cc1ccc(F)c(NC(=O)Nc2ccc(-c3cccc4[nH]nc(N)c34)cc2)c1,AC50,[1],14.8 µM (active)
same,AC50,[2],14.8 µM (active)
same,AC50,[3],7.42 µM (active)
same,AC50,[4],8.33 µM (active)
same,AC50,[6],1.05 µM (active)
same,IC50,[7],18.6 µM (active)
same,fold change,[8]; [12],0.905 (inactive)
same,fold change,[8]; [13],0.989
same,cell count,[8]; [14],2590
same,cell count,[8]; [15],2860
same,SSMD,[9],4.01
same,cell count,[9],6540
same,plate-normalised HSF1 focus index,[9],1.21 (inactive)
same,z-score,[10]; [16],-0.438 (inactive)
same,z-score,[10]; [17],0.36
same,viability,[11]; [18],110% (inactive)
same,viability,[11]; [19],114% (inactive)
same,viability,[11]; [20],85.4% (active)
same,viability,[11]; [21],19.5% (active)
same,viability,[11]; [22],108% (inactive)
same,viability,[11]; [23],112% (inactive)
same,viability,[11]; [24],81.6% (active)
same,viability,[11]; [25],16.8% (active)
same,viability,[11]; [26],119% (inactive)
same,viability,[11]; [27],112% (inactive)
same,viability,[11]; [28],96.5% (active)
same,viability,[11]; [29],97.7% (active)
same,viability,[11]; [30],110% (inactive)
same,viability,[11]; [31],119% (inactive)
same,viability,[11]; [32],108% (inactive)
same,viability,[11]; [33],97.3% (active)
same,viability,[11]; [34],111% (inactive)
same,viability,[11]; [35],110% (inactive)
same,viability,[11]; [36],103% (inactive)
same,viability,[11]; [37],102% (inactive)
same,viability,[11]; [38],113% (inactive)
same,viability,[11]; [39],107% (inactive)
same,viability,[11]; [40],91.5% (active)
same,viability,[11]; [41],90.2% (active)
same,viability,[11]; [42],112% (inactive)
same,viability,[11]; [43],123% (inactive)
same,viability,[11]; [44],99.2% (active)
same,viability,[11]; [45],87.8% (active)
same,viability,[11]; [46],83.6% (active)
same,viability,[11]; [47],145% (inactive)
same,viability,[11]; [48],14.3% (active)
same,viability,[11]; [49],35.5% (active)
